Data on 40 molecules can be found in PubChem BioAssay (NCI).

About 83,000 compounds went through this panel and 20% of them were active in at least one assay; those are over-represented in the sample as a whole.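 Activity criterion: percent growth below 10, measured after cells in 96-well plates were exposed to a single compound concentration for 48 hours.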 A number with no mark means an inactive call. Calls of active or inactive are those of the source.

The experiment concerns MDA-MB-468 breast. Nature of the experiment: NCI-60 one-dose screen, 48 h (100 = growth as untreated, 0 = no growth, -100 = all killed). Particulars: 10 µM unless noted.
Take `COc1ccc(C[n+]2c3ccccc3n3c4ccc(N)cc4ccc32)c(OC)c1OC`: the growth was -22.5% (active).

On to `CN(C)c1ccc(C(c2ccccc2)c2ccc(N(C)C)cc2)cc1`, for which the growth is 103%.

Consider `CCNCCNc1cc(-c2ccc(C(F)(F)F)cc2)c(C#N)c2nc3cc(Cl)c(Cl)cc3n12`, for which the growth was -82% (active). For the molecule `COc1cc(C(=O)n2nc(NCCCc3ccccc3)c3cc(N)ccc32)cc(OC)c1OC`, the growth was 91.4%. Under `NC(=O)c1cc2c3ccccc3ccn2c1-c1ccccc1` stands 17.5%; under `CSC(=N\N=C\c1ccc(N(C)C)cc1)/N=C/N(C)C`, 83.5%; under `COc1ccc(-c2n/c(=C\c3c(O)[nH]c4ccccc34)cc3c2=Nc2ccccc2-3)cc1`, -48% (active). Turning to `COc1ccc(/C=C2\N=C3SC=C(N)N3C2=O)cc1`, the growth is -31.9% (active). Under `CCOC(=O)C1=C(C)Nc2nnc(Nc3ccccc3)n2C1c1ccccc1` (stereo not given) stands 68.4%; under `NNC(=O)C1CC2c3ccccc3C1c1ccccc12` (stereo not given), 112%; under `COc1ccc(CC2c3cc(OC)c(OC)cc3CC[N+]2(C)CCC(=O)OCCCCCOC(=O)CC[N+]2(C)CCc3cc(OC)c(OC)cc3C2Cc2ccc(OC)c(OC)c2)cc1OC` (stereo not given), 88.3%. The result for `CCCCC(C=O)(C=C=C(C)C)CC` (stereo not given) reads 108%; that for `CCN(C(=O)c1ccc2c3c(cccc13)C=C2)c1ccccc1`, 84.3%. The result for `NC(=O)c1ncn2c(=O)n(CCF)nnc12` reads 48.4%; that for `COc1ccc(Cl)cc1NC(N)=S`, 101%. Take `CC1=C(O)C(=O)C(C(C#N)(C#N)C(C#N)C#N)C1` (stereo not given): the growth is 102%. The result for `Nn1c(=O)n(-c2cccc(C(F)(F)F)c2)c(=O)c2cc(-c3ccc(F)cc3F)ccc21` reads -5.36% (active). The result for `O=C(N=Nc1c(O)[nH]c2ccccc12)Nc1ccc(Br)cc1` reads 70.5%.

Turning to `Cc1c2c(cc3c1[nH]c1ccccc13)C=NCC2`, the growth was 80.2%. Take `CN(Cc1cnc2nc(N)nc(N)c2n1)c1ccc(C(=O)N[C@@H](CCc2nn[nH]n2)c2nn[nH]n2)cc1`: the growth is 52.8%. With `O=S(=O)(NC1CC2CCC1C2)c1ccc2c(c1)C(=NO)c1cc(S(=O)(=O)NC3CC4CCC3C4)ccc1-2` (stereo not given), the growth is -61.9% (active).

With `CCCC(=O)NC(c1ccc(N(CC)CC)cc1)c1cc(C)c2cccnc2c1O` (stereo not given), the growth is -16.1% (active). Under `COc1ccc(-n2nc(C)c3c(Nc4ccc(NC(=O)Nc5ccc(Cl)c(C(F)(F)F)c5)cc4)ncnc32)cc1` stands -19.9% (active); under `CC(C)(C)n1cc(-c2ccnc(NCCCNS(=O)(=O)c3ccc(Cl)cc3)c2)c(-c2cccc(F)c2)n1`, 48.4%.

On to `COc1ccc(-c2cc(-c3cccnc3)nc3sc(C(=O)Nc4ccccc4)c(N)c23)cc1OC`, for which the growth was 80.8%.

With `COCCn1cc(-c2csc(-c3cn(C)c4ccc(Br)cc34)n2)c2cccnc21`, the growth was 54.8%.

Consider `CCCCCCCCSc1ncnc2c1ncn2CO`, for which the growth is 11.9%. The result for `Clc1cccc(/C=N/Nc2nc(N/N=C/c3cccc(Cl)c3)nc(N3CCOCC3)n2)c1` reads 30.8%. The result for `Cc1nn(-c2ccccc2)c2nc(N)c(C3=NCCO3)nc12` reads 113%. With `C[C@@H](CO)[C@@H]1CC[C@]2(C(=O)N3CCN(C)CC3)CC[C@]3(C)[C@H](CC[C@@H]4[C@@]5(C)CC[C@H](O)C(C)(C)[C@@H]5CC[C@]43C)[C@@H]12`, the growth was 61%.

In the case of `O=C(O)C#Cc1ccc(Cl)cc1`, the growth is 101%. Turning to `CCN1CCN(Cc2cn(-c3ccc(S(N)(=O)=O)cc3)nn2)CC1`, the growth is 99.7%. The result for `CCCCCCCC/C=C/CCCCCCCC1=NC(C)(C)CN1C(C)C` reads -70.1% (active); that for `CC(C)(C)OC[C@@H]1N=C(c2ccc(Br)cc2)Nc2nc3ccccn3c2C1=O`, 45.6%. For `CN([O-])c1nc(N(C)[O-])nc(N2CCOCC2)n1.CN([O-])c1nc(N(C)[OH2+])nc(N2CCOCC2)n1.[Fe+3]`, the growth is -52.3% [100 µM] (active). On to `N#CC1=C(N)Oc2ccc3ccccc3c2C1c1ccc([N+](=O)[O-])cc1` (stereo not given), for which the growth is 66.7%. The result for `CN([N-]C(=O)CC(=O)[N-]N(C)C(=S)c1ccccc1)C(=S)c1ccccc1.[Cu+2]` reads -58% (active). Turning to `N#Cc1c(-c2ccc(F)cc2)cc(-c2c[nH]c3ccccc23)nc1-c1c[nH]c2ccccc12`, the growth was 99.3%. Turning to `CC(C)(C)c1cc(C(=O)N2CCC(C(=O)NCCN)CC2)cc(C(C)(C)C)c1`, the growth is 82.4%. The result for `C[n+]1c(/C=C/c2c[nH]c3ccccc23)ccc2ccccc21` reads 23%.
